# PubChem BioAssay AID1510 (The Scripps Research Institute Molecular Screening Center, 2009)
# Hit rate of the full screen: of about 220,000 compounds, about 570 (0.26%) were called active. This is one part of a sample in which actives are shown more often than they occur. Cut-off read from the data, not from the text of the source: active = inhibition above about 29%; inactive = the rest.
# Target: Sphingosine 1-phosphate receptor 4 (Homo sapiens) (UniProt O95977)
# Test: blockers of human S1P4 receptor – cell-based, primary screen (AID 1510);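 note: 0% = wells stimulated with agonist and 100% = vehicle wells without agonist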
# Details: S1P4-expressing cells, antagonist mode, reporter read-out; at 4.98 µM; hits give high values
# Chain of Sphingosine 1-phosphate receptor 4 (Homo sapiens) (O95977 whole entry, looked up): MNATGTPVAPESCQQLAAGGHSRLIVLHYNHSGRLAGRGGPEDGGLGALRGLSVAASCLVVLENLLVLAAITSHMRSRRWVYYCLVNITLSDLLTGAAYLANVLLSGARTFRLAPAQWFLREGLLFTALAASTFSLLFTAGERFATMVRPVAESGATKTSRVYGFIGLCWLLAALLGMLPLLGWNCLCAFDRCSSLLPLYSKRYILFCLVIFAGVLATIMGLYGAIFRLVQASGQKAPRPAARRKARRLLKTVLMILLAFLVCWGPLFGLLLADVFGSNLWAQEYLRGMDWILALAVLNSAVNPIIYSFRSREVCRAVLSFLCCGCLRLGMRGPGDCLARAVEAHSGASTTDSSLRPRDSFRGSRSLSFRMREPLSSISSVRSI
row,SMILES,inhibition
1,Cc1cc(C(=O)CSc2nc(N)cc(=O)[nH]2)c(C)n1-c1cccc(F)c1,-13.7% (inactive)
2,CCCc1nc2c(C)cc(-c3nc4ccccc4n3C)cc2n1Cc1ccc(-c2ccccc2C(=O)O)cc1,-1.52% (inactive)
3,Cc1ccc(S(=O)(=O)Nc2nc3ccccc3s2)cc1[N+](=O)[O-],-9.6% (inactive)
4,Cc1cc(NC(=O)CSCc2ccccc2C)no1,-4.86% (inactive)
5,Cn1c(CCC(=O)OCC(=O)NCc2ccccc2Cl)nc(=O)c2ccccc21,-5.53% (inactive)
6,O=S(=O)(NCCc1ccc(F)cc1)c1cccc2cccnc12,-18.1% (inactive)
7,Cc1cccc(NC(=S)NC(=O)c2ccc(Br)o2)c1,-1.45% (inactive)
8,O=C(NNC(=S)NC(=O)c1cn(-c2ccccc2)nc1-c1ccccc1)c1ccncc1,13.1% (inactive)
9,COc1ccc(NC(=S)Nc2ccccc2Cl)cn1,-10.6% (inactive)
10,CCc1nnc(NS(=O)(=O)c2ccc(NC(=S)NC(=O)/C=C/c3cccs3)cc2)s1,9.53% (inactive)
11,C/C(=N\Nc1ccc([N+](=O)[O-])cc1)c1ccc(-n2nncc2C(C)(C)C)cc1,-11.5% (inactive)
12,O=C(/C=C/Sc1ncn[nH]1)c1ccc(Cl)cc1,47.2% (active)
13,O=C(/C=C/c1ccc(Cl)cc1Cl)NCc1ccco1,3.88% (inactive)
14,CCOC(=O)/C=C/C(=O)OCC(=O)NC(c1ccccc1)c1ccccc1,36.3% (active)
15,COCCCN(C(=S)Nc1c(C)cc(C)cc1C)C(C)c1ccncc1 (centres undefined),-9.1% (inactive)
16,CSc1cccc(NC(=O)C2CCCN2S(=O)(=O)c2ccc3c(c2)CCC(=O)N3)c1 (centres undefined),-15% (inactive)
17,CN(C)c1ccc(/C=C/C(=O)c2ccc(C(C)(C)C)cc2)cc1[N+](=O)[O-],-10.1% (inactive)
18,COc1ccc2ccccc2c1CNc1nnnn1C,6.29% (inactive)
19,CC(C)(C)NC(=O)C(=O)NCc1ccncc1,-14.6% (inactive)
20,CC(C)NC(=S)N1CCN(S(C)(=O)=O)CC1,-10.4% (inactive)
21,Cc1c(NC(=O)c2coc(=O)c(Br)c2)c(=O)n(-c2ccccc2)n1C,-7.02% (inactive)
22,COc1ccc(NC(=O)c2cn(-c3ccccc3)nc2SC)cc1,-1.4% (inactive)
23,C=CS(=O)c1sc(Cl)c(N2CCOCC2)c1[N+](=O)[O-] (centres undefined),46.3% (active)
24,CCOc1ccc(C(C)=O)cc1COC(=O)c1cnc(Cl)c(Cl)c1,-30.6% (inactive)

row,SMILES,inhibition
1,O=C(CSc1nnnn1-c1ccc(O)cc1)c1ccc(F)cc1,6.46% (inactive)
2,COCCCNC(=S)NNC(=O)C(O)(c1ccccc1)c1ccccc1,-8.87% (inactive)
3,CC1CC2=C(CC1/C=N/NC(N)=S)C(C)(C)CCC2 (centres undefined),29.9% (active)
4,C[C@@H](NC(=O)OC(C)(C)C)c1nnc(S(=O)(=O)Cc2ccccc2)o1,64% (active)
5,N#Cc1c(-c2cccs2)nc(SCC(=O)c2ccc(Br)cc2)[nH]c1=O,15.8% (inactive)
6,COC(=O)c1ccc(S(=O)(=O)NCc2ccccc2)n1C,-20.7% (inactive)
7,CC(C(=O)NC1CCCC1)N(c1ccc(Oc2ccccc2)cc1)S(C)(=O)=O (centres undefined),-5.41% (inactive)
8,CS(=O)(=O)c1ccc(Cl)c(NC(=O)Nc2ccccc2)c1,17.2% (inactive)
9,COc1ccc(Nc2nc(-c3ccccc3)cs2)cc1,-20.3% (inactive)
10,CCOc1ccc(S(=O)(=O)Nc2ccncc2)c(C)c1C,8.19% (inactive)
11,Cc1csc(CN(C)C(=O)CC2C(=O)NCCN2CC(C)(C)C)n1 (centres undefined),2.01% (inactive)
12,CC(C)(C)c1ccc(/C=C2\Oc3c(ccc(O)c3CN3CCN(CCO)CC3)C2=O)cc1,12.8% (inactive)
13,O=C(NC(Nc1nc2ccc([N+](=O)[O-])cc2s1)(C(F)(F)F)C(F)(F)F)c1ccccc1,41.2% (active)
14,CNS(=O)(=O)c1ccc(NC(=O)C2CC(=O)N(c3ccc(Cl)cc3)C2)cc1 (centres undefined),12.8% (inactive)
15,COc1ccc2c(c1OC)C(=O)OC2Nc1nc(-c2ccccc2)cs1 (centres undefined),22.8% (inactive)
16,CC(=O)c1cccc(NC(=O)[C@@H](NC(N)=O)C(C)C)c1,-13.9% (inactive)
17,FC(F)(F)c1cccc(-c2nc(COc3ccc(Cl)cc3Cl)no2)c1,-7.31% (inactive)
18,Cc1cccc(NC(=O)c2ccc([N+](=O)[O-])o2)c1,47.9% (active)
19,Cc1cc2oc(C(=O)Nc3c(C)n(C)n(-c4ccccc4)c3=O)c(C)c2cc1Cl,29.2% (active)
20,CC(C)NC(=O)NCCCCCCS(C)=O (centres undefined),-8.38% (inactive)
21,Cc1nn(CC#N)c(=O)n1N(C)c1ncc(C(F)(F)F)cc1Cl,-4.17% (inactive)
22,Cc1ccc(C2CCN(C(=S)Nc3cccc(Cl)c3)C2)cc1 (centres undefined),3.99% (inactive)
23,COc1ccc(Cl)cc1CSc1ncn[nH]1,-3.23% (inactive)
24,CCc1nnc(NC(=O)CCN(c2ccc(C)cc2)S(=O)(=O)c2ccccc2)s1,-0.25% (inactive)

row,SMILES,inhibition
1,Brc1ccc(-c2nn[nH]n2)cc1,11.9% (inactive)
2,Cc1cc(C)nc(S/C=C/C(=O)c2ccccc2)n1,54.5% (active)
3,CCOc1ncccc1C(=O)N(CC)CC(=O)Nc1ccc(NC(C)=O)cc1,-27.8% (inactive)
4,C/C(=N\NC(=O)c1nc(C)cc(C)n1)c1ccccc1,4.33% (inactive)
5,CC(C)N(C)C(=O)CCc1nnc(CCc2c[nH]c3ccccc23)o1,-1.14% (inactive)
6,CCOC(=O)Cc1csc(NC(=O)CSc2ccc(Br)cc2)n1,-7.78% (inactive)
7,CN(C)c1ccc(C(=S)N2CCN(C(=S)Nc3ccc(Cl)cc3)CC2)cc1,-3.9% (inactive)
8,CC(C)Sc1nnc([C@H](Cc2ccccc2)NC(=O)OC(C)(C)C)o1,-0.59% (inactive)
9,CCN(CCNC(=O)C1=C(C)C(=O)OC12CCC(C)CC2)c1ccccc1 (centres undefined),7.01% (inactive)
10,O=C(Nc1ccccc1Cl)c1ccc2nsnc2c1,-7.15% (inactive)
11,O=C(NCCOCc1ccc(Cl)cc1)c1ncn[nH]1,-4.23% (inactive)
12,O=C1C=C(c2ccc(Cl)cc2)C(=O)N1Nc1ccccc1,34.7% (active)
13,CN(C)C(=O)CSc1n[nH]c(-c2ccco2)n1,-22.7% (inactive)
14,O=C(Nc1ccccc1)N1CCN(C2c3ccccc3-c3ccccc32)CC1,-2.81% (inactive)
15,COCc1cc(=O)oc2cc(NS(=O)(=O)c3ccc(C)cc3)ccc12,13.1% (inactive)
16,O=C(Nc1ccc(F)cc1F)N1CCCN(CCOc2ccccc2)CC1,6.19% (inactive)
17,CC1CC(C)CN(S(=O)(=O)c2cccc(C(=O)N3C(=O)c4cccc(N)c4C3=O)c2)C1 (centres undefined),37.9% (active)
18,Cc1ccc(OCCOCCOc2ccc(Br)cc2/C=N\NC(=O)c2ccncc2)cc1,-17.4% (inactive)
19,CCc1ccc2ncc(C(=O)c3ccccc3)c(N3CCOCC3)c2c1,-14.8% (inactive)
20,COc1ccc(NC(=O)COC(=O)c2ccncc2)c(OC)c1,-5.29% (inactive)
21,COc1cccc(NC(=O)c2nn(-c3ccc(OC)cc3OC)c(=O)c3ccccc23)c1,-8.83% (inactive)
22,CC1(C)CCCC2=C1CC1C(=O)N(c3ccccc3)C(=O)C1C2 (centres undefined),-11.5% (inactive)
23,O=C(NCc1ccc2c(c1)OCO2)c1ccc2c(c1)C(=O)N(CC1CCCO1)C2=O (centres undefined),4.48% (inactive)
24,Fc1ccc(Nc2nnns2)cc1,-8.7% (inactive)

row,SMILES,inhibition
1,CCn1cc(-c2cc(C(=O)O)on2)c(C)n1,-15.2% (inactive)
2,COc1cc2c(cc1O)[C@H](Cc1ccc(Oc3cc(C[C@@H]4NCCc5cc(OC)c(O)cc54)ccc3O)cc1)NCC2,-13.1% (inactive)
3,O=C(CC(=O)Nc1ccc(Cl)c(Cl)c1)N/N=C/c1ccc(O)cc1,-17.9% (inactive)
4,COC(=O)CC1=NN(c2nc(C)cc(C)n2)C(=O)C1,-14.2% (inactive)
5,Cc1cc(SCC(=O)c2ccccc2)nc(SCC(=O)c2ccccc2)n1,-17.1% (inactive)
6,CCn1nnnc1SCC(=O)c1ccc(C)cc1C,-2.87% (inactive)
7,O=C(NCCOc1ccccc1Cl)C(=O)Nc1ccccc1,-2.25% (inactive)
8,Cc1ccc(SC(CC(=O)c2ccc(C(C)(C)C)cc2)C(=O)O)cc1 (centres undefined),26% (inactive)
9,CC(C)c1ccc(NC(=O)CCN2C(=O)c3ccc([N+](=O)[O-])cc3C2=O)cc1,-5.92% (inactive)
10,CC(=O)c1c(-c2ccccc2)c2ccccc2[nH]c1=O,-27.5% (inactive)
11,CN1C(=O)C(CC(=O)Nc2ccccc2)S/C1=N/c1nccs1 (centres undefined),-20.3% (inactive)
12,O=C1Nc2cc(Cl)c(Cl)cc2N(O)N1c1ccccc1Cl,-11.4% (inactive)
13,O=C(Nc1ccc(Cl)cc1)c1ccsn1,4.84% (inactive)
14,COc1ccc(-c2csc(NC3OC(=O)c4ccccc43)n2)cc1 (centres undefined),30.9% (active)
15,O=C(Cc1cccs1)N(CC1CCCO1)C1(C(=O)NC2CCCCC2)CCCCC1 (centres undefined),-13.5% (inactive)
16,CC[C@H]1CN2CCc3cc(OC)c(OC)cc3[C@@H]2C[C@@H]1C[C@H]1NCCc2cc(OC)c(OC)cc21,82.3% (active)
17,COc1ccc(C)c(Cn2c(-c3nonc3N)nc3ccccc32)c1,-20.7% (inactive)
18,CCCCCCCC(=O)NC(Nc1ccccc1OC)C(Cl)(Cl)Cl (centres undefined),8.46% (inactive)
19,O=C(CC1NCCNC1=O)Nc1cc(Cl)cc(Cl)c1 (centres undefined),-3.46% (inactive)
20,Cc1ccc(CCC(=O)Nc2ncc(Cc3cc(Cl)ccc3Cl)s2)o1,-6.95% (inactive)
21,COc1ccc(CCCc2nnc(SCc3nc4ccccc4c(=O)[nH]3)n2C)cc1,3.12% (inactive)
22,Cn1c(=O)c2c(nc(N/N=C/c3cccs3)n2Cc2ccc(Br)cc2)n(C)c1=O,-19.2% (inactive)
